From PubChem BioAssay (Tox21)
Results filed as inconclusive are left out. Activity calls are given as the source filed them. Unless noted, the call rests on the fitted dose curve; in most records, active means well fitted curve in the direction sought with a large enough effect in the repeat runs; inconclusive means weak or mixed curves; inactive means no such curve, though single readings can be large; an effect the other way counts as inactive or inconclusive.

What was measured:
[1] = qHTS assay to identify small molecule agonists of the peroxisome proliferator-activated receptor delta (PPARd) signaling pathway - cell viability counter screen (AID 743211); further: nearly all actives have a fitted effect of over 55% in size
Procedure, shortened: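 In the same wells used for beta-lactamase reporter measurement, cytotoxicity is scored by CellTiter-Glo. HEK293H PPARd-bla cells receive compound for 17 h at 37C following a 5 h settling period.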

[2] = target: Peroxisome proliferator-activated receptor delta (Homo sapiens) (UniProt Q03181); experiment: qHTS assay to identify small molecule agonists of the peroxisome proliferator-activated receptor delta (PPARd) signaling pathway (AID 743212; calls by dose curve;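 further: HEK293H cells with PPARd UAS beta-lactamase reporter GeneBLAzer system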)
Sequence of Peroxisome proliferator-activated receptor delta (Homo sapiens) (Q03181 whole entry, looked up): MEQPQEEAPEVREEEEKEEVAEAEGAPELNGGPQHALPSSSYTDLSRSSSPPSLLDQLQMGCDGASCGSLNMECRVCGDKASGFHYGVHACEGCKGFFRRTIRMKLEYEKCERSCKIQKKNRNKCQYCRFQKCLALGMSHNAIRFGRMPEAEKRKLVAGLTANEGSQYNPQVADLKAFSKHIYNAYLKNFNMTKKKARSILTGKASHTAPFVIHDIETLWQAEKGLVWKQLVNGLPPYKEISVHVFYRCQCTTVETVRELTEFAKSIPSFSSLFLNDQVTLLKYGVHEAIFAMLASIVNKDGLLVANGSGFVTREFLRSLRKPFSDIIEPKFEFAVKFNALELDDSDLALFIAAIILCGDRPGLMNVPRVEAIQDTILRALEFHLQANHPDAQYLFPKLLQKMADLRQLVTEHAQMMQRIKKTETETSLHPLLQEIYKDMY
Procedure, shortened: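 Beta-lactamase reporter read by fluorescence (LiveBLAzer B/G FRET, 2 h, room temperature). Test agents, in DMSO, incubated at 37 C with PPARd-bla HEK293H cells.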

[3] = target: Peroxisome proliferator-activated receptor delta (Homo sapiens) (UniProt Q03181); experiment: qHTS assay to identify small molecule antagonists of the peroxisome proliferator-activated receptor delta (PPARd) signaling pathway (AID 743215; active means well fitted inhibition curve with a large enough effect in the signal ratio in the repeat runs, not every such curve was filed as active; the % refers to the signal ratio;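 further: cells stimulated with agonist L165041 at 300 nM final during compound exposure; series mostly up to about 62 µM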)
Procedure, shortened: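 Plated HEK293H PPARd-bla cells rested 5 h at 37 C and 5% CO2. Compound, then agonist L165041 at 300 nM final, was added; 17 h at 37 C followed. Substrate loading, 2 h room temperature, fluorescence measured.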

[4] = target: Bile acid receptor (Homo sapiens) (UniProt Q96RI1); experiment: qHTS assay to identify small molecule antagonists of the farnesoid-X-receptor (FXR) signaling pathway (AID 743217; active means well fitted inhibition curve with a large enough effect in the signal ratio in the repeat runs, not every such curve was filed as active; the % refers to the signal ratio)
Sequence of Bile acid receptor (Homo sapiens) (Q96RI1 whole entry, looked up): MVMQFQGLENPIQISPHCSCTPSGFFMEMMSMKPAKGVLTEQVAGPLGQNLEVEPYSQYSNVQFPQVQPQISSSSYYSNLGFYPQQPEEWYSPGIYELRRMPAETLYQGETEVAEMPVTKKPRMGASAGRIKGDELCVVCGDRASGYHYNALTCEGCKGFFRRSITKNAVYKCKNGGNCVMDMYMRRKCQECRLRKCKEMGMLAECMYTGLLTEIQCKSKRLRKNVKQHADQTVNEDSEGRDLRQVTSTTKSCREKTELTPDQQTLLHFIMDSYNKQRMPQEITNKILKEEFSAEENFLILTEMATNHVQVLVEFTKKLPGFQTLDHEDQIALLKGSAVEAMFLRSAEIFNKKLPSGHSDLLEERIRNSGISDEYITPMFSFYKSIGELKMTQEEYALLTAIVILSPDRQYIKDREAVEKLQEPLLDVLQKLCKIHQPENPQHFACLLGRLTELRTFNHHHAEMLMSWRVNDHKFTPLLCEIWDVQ
Procedure, shortened: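 Screen of the Tox21 10K library in quantitative HTS format using FXR-UAS-bla HEK 293T reporter cells. Agonist chenodeoxycholic acid, 50 uM final, added with compounds; 16 h incubation at 37 °C; beta-lactamase FRET fluorescence measured.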

[5] = qHTS assay to identify small molecule agonists of the farnesoid-X-receptor (FXR) signaling pathway - cell viability counter screen (AID 743218); further: nearly all actives have a fitted effect of over 45% in size
Procedure, shortened: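 Viability of FXR-bla HEK 293T cells is measured by ATP-based CellTiter-Glo luminescence following 16 h compound treatment at 37 C and a prior 2 h room-temperature beta-lactamase substrate step.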

[6] = target: Bile acid receptor (Homo sapiens) (UniProt Q96RI1); experiment: qHTS assay to identify small molecule agonists of the farnesoid-X-receptor (FXR) signaling pathway (AID 743220; active means well fitted activation curve with a large enough effect in the signal ratio in the repeat runs, not every such curve was filed as active; the % refers to the signal ratio)
Procedure, shortened: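 FXR-UAS-bla HEK 293T cells carrying a UAS-driven beta-lactamase reporter were plated for 5 h at 37C/5% CO2, then exposed to DMSO-dissolved Tox21 10K compounds for 16 h at 37C. A LiveBLAzer B/G FRET substrate was loaded for 2 h at room temperature before fluorescence reading.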

[7] = qHTS assay to identify small molecule antagonists of the farnesoid-X-receptor (FXR) signaling pathway - cell viability counter screen (AID 743221; active means well fitted cell-killing curve with a large enough effect in the repeat runs, not every such curve was filed as active; further: nearly all actives have a fitted effect of over 50% in size)
Procedure, shortened: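 Here viability was scored by luminescence after CellTiter-Glo addition to wells already read for beta-lactamase. Prior treatment: compound plus CDCA (50 uM final), 16 h, 37 C, HEK 293T FXR-bla cells.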

[8] = target: Vitamin D3 receptor (Homo sapiens) (UniProt P11473); experiment: qHTS assay to identify small molecule agonists of the vitamin D receptor (VDR) signaling pathway (AID 743222; calls by dose curve)
Sequence of Vitamin D3 receptor (Homo sapiens) (P11473 whole entry, looked up): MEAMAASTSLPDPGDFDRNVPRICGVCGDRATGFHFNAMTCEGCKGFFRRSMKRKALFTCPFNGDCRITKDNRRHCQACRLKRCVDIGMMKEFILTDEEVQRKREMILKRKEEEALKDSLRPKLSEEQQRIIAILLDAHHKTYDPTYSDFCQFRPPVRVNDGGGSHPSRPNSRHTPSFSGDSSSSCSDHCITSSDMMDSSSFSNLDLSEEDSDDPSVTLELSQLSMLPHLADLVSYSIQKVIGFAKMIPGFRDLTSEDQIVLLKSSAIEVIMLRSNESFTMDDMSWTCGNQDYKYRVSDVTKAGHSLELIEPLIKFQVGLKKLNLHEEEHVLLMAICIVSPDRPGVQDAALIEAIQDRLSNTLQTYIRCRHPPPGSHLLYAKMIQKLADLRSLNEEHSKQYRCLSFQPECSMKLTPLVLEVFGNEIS
Procedure, shortened: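 Fluorescence from cleaved LiveBLAzer B/G FRET substrate served as readout. VDR-bla cells had been treated 16 h at 37C with test compounds in DMSO, following a 4 h settling period, and substrate was loaded for 2 h at RT.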

[9] = target: Vitamin D3 receptor (Homo sapiens) (UniProt P11473); experiment: qHTS assay to identify small molecule antagonists of the vitamin D receptor (VDR) signaling pathway (AID 743223; active means well fitted inhibition curve with a large enough effect in the signal ratio in the repeat runs, not every such curve was filed as active; the % refers to the signal ratio)
Procedure, shortened: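 Inhibition of agonist-driven VDR signalling is scored in VDR-bla cells: 3 nM final 1alpha,25-dihydroxyvitamin D3 plus compound, 16 h at 37C, then beta-lactamase detection by FRET substrate fluorescence after 2 h.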

[10] = qHTS assay to identify small molecule agonists of the vitamin D receptor (VDR) signaling pathway - cell viability counter screen (AID 743224); further: series mostly up to about 63 µM; nearly all actives have a fitted effect of over 50% in size
Procedure, shortened: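 Compounds were pin-transferred onto VDR-bla cells plated 4 h earlier; following 16 h incubation at 37C, cell viability was quantified by CellTiter-Glo luminescence after 30 min at room temperature.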

[11] = qHTS assay to identify small molecule antagonists of the vitamin D receptor (VDR) signaling pathway - cell viability counter screen (AID 743225); further: nearly all actives have a fitted effect of over 50% in size
Procedure, shortened: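 Compounds were pinned onto VDR-bla HEK 293T cells together with 1-alpha,25-dihydroxyvitamin D3 at 3 nM final. After 16 h at 37C and 5% CO2 plus the reporter readout, cell viability was measured by CellTiter-Glo luminescence (30 min, room temperature).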

[12] = qHTS assay to identify small molecule agonists of the NFkB signaling pathway (AID 1159509; active means well fitted curve in the direction sought with a large enough effect in the signal ratio in the repeat runs, not every such curve was filed as active; the % refers to the signal ratio; further: series mostly up to about 61 µM)
Procedure, shortened: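 Beta-lactamase reporter assay run in quantitative high-throughput format on an NF-kB-responsive ME-180 line, with 5 hr compound treatment and a FRET-based blue/green fluorescence readout.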

[13] = qHTS assay to identify small molecule agonists of the NFkB signaling pathway - cell viability counter screen (AID 1159515; calls by dose curve; further: series mostly up to about 61 µM; nearly all actives have a fitted effect of over 55% in size)
Procedure, shortened: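 Parallel cytotoxicity counter screen in ME-180 cells carrying an NFkB-response-element beta-lactamase reporter, 2,000 cells/well. Compound exposure lasted 5 hr at 37 C, 5% CO2. Cell viability was quantified by CellTiter-Glo luminescence.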

[14] = qHTS assay to identify small molecule agonists of the endoplasmic reticulum stress response signaling pathway - cell viability counter screen (AID 1159517; calls by dose curve;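 further: HeLa cells carrying an ER stress response element beta-lactamase reporter; series mostly up to about 61 µM; nearly all actives have a fitted effect of over 50% in size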)
Procedure, shortened: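 Cytotoxicity of test compounds toward ESRE-bla HeLa cells was assessed after 5 hr exposure. The luminescent CellTiter-Glo signal was measured 30 min after reagent addition.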

[15] = qHTS assay to identify small molecule antagonists of the retinoid-related orphan receptor gamma (ROR-gamma) signaling pathway - cell viability counter screen (AID 1159520); further: nearly all actives have a fitted effect of over 50% in size
Procedure, shortened: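 Tet-on ROR gamma CHO cells (1,000/well) were plated 4 hr, given compounds in DMSO for 2 hr at 37 C, then induced with 1 uM final doxycycline for 16 hr. Viability was read as ATP by CellTiter-Glo luminescence after 30 min.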

[16] = qHTS assay to identify small molecule agonists of the AP-1 signaling pathway - cell viability counter screen (AID 1159525; calls by dose curve; further: nearly all actives have a fitted effect of over 55% in size)
Procedure, shortened: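 Each titration point was normalised to DMSO and tetra n-octyl ammonium bromide controls. The read was Cell Titer Glo luminescence after 30 min at RT, following 5 h compound exposure of ME-180 AP-1-bla cells at 37 °C.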

[17] = qHTS assay to identify small molecule agonists of the AP-1 signaling pathway (AID 1159526; calls by dose curve)
[18] = qHTS assay to identify small molecule antagonists of the peroxisome proliferator-activated receptor delta (PPARd) signaling pathway - cell viability counter screen (AID 743213); further: nearly all actives have a fitted effect of over 50% in size
Procedure, shortened: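 HEK293H PPARd UAS-bla cells, 5 h pre-incubation, compound + L165041 300 nM final, 17 h 37 C; B/G FRET substrate 2 h RT; then CellTiter-Glo 30 min RT, luminescence.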

[19] = target: Nuclear receptor ROR-gamma (Homo sapiens) (UniProt P51449); experiment: qHTS assay to identify small molecule antagonists of the retinoid-related orphan receptor gamma (ROR-gamma) signaling pathway (AID 1159521)
Procedure, shortened: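 Test compounds were applied to Tet-on RORγ CHO cells 2 h ahead of doxycycline hyclate (1 uM final). Luciferase reporter activity was quantified by luminescence after 16 h at 37 C and 5% CO2.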

[20] = qHTS assay to identify small molecule agonists of the endoplasmic reticulum stress response signaling pathway (AID 1159516; active means well fitted activation curve with a large enough effect in the signal ratio in the repeat runs, not every such curve was filed as active; the % refers to the signal ratio)
Procedure, shortened: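 Using a HeLa line with an ESRE-driven beta-lactamase gene, agonist activity was measured by FRET substrate fluorescence (460 and 530 nm emission) after cells were treated with compounds for 5 hr at 37 C and 5% CO2.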

Measured: Potency

Cc1cc(C)cc([N+](=O)[O-])c1
not listed: [18] | [19] | [20]
inactive: all other assays above

CCCCC/C=C/CC(=O)OC
not listed: [2] | [3] | [4] | [6] | [10] | [20]
inactive: all other assays above

Cn1c(=O)c2c(ncn2CC2OCCO2)n(C)c1=O
not listed: [8] | [9] | [20]
inactive: all other assays above

CCCCC(=O)N(C)C
not listed: [4] | [6] | [20]
inactive: all other assays above

CCC(C)(CCC(C)C)C(=O)[O-].CCC(C)(CCC(C)C)C(=O)[O-].[Zn+2] (stereo not given)
not listed: [4] | [6] | [9] | [13]
inactive: all other assays above

CN(C)CCCNCCC#N
not listed: [4] | [6] | [11] | [13]
inactive: all other assays above

Cc1nc2n(c(=O)c1CCN1CCC(C(=O)c3ccc(F)cc3)CC1)CCS2
not listed: [1] | [13] | [20]
inactive: all other assays above

CC(C)=CC(C)(C)C
not listed: [2] | [3] | [11] | [12]
inactive: all other assays above
